Many of the other results were omitted from the sample, so hits are more common in it than they were.
Chlamy TAG: inducers of TAG accumulation in Chlamydomonas, primary screen, qHTS, Chlamydomonas reinhardtii. Nile Red fluorescence, 72 h. calls only at 10 µM (by protocol). hit rate 0.84% among 44,000; call rule not given here;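 also: hits raise Nile Red signal meaning more stored TAG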
Numbers without * were called inactive; i = inactive; + = active, no number.

SMILES	Chlamy TAG
Cc1ccc(C)c(N2CCN(C3CCc4ccccc4C3)CC2)c1 (configuration not stated)	+
CN(CC(O)COc1ccc(Br)cc1)C1CCCCC1 (configuration not stated)	+
COc1ccc(S(=O)(=O)N(CC(=O)Nc2ccccc2F)c2ccc(Cl)cc2)cc1	i
COc1ccc(N2CCN(CC(=O)Nc3nc(-c4ccccc4)cs3)CC2)cc1	i
COc1ccc(OC)c(CN2CCN(Cc3ccc(OC)c(OC)c3)CC2)c1	i
CCn1c(=O)c(C(=O)NCc2ccccn2)c(O)c2ccccc21	i
Cc1cc(C)c(OCCCCN2CCNCC2)c(C)c1	+
COc1ccc2nc(SCC(=O)O)[nH]c2c1	i
COc1cc(C(=O)Nc2ccc(S(=O)(=O)N3CCCCC3C)cc2)cc(OC)c1OC (configuration not stated)	i
CCOc1ccc(C(O)=C2C(=O)C(=O)N(CCN(CC)CC)C2c2ccncc2)cc1Cl (configuration not stated)	i
CCc1cccc(OCC(=O)Nc2cc(OC)c(OC)cc2C(=O)O)c1	+
Cc1ccccc1C(=O)Nc1cccc(NC(=O)c2cccc([N+](=O)[O-])c2C)c1	i
CN1CCN(Cc2cccc(Oc3ccccc3)c2)CC1	+
CC(C)C(C(=O)O)N1C(=O)C2C3C=CC(C2C1=O)C1C(=O)N(C(C(=O)O)C(C)C)C(=O)C31 (configuration not stated)	i
NC(=O)C1CCN(C(=O)Cc2cccs2)CC1	i
CC1(C)Oc2ccc(NC(=O)Cc3ccc(F)cc3)cc2O1	i
Ic1ccc(OCCCN2CCOCC2)cc1	i
CCc1cccc(CC)c1NC(=O)c1cccc(F)c1	i
COc1cc(NC(=O)Nc2c(C)n(C)n(-c3ccccc3)c2=O)cc(OC)c1OC	i
O=C(CN1C(=O)c2ccc([N+](=O)[O-])cc2C1=O)Nc1ccc(F)cc1	i
Cc1cccc(N2CCN(C(=O)c3cccnc3)CC2)c1C	i
O=C(C1CCCCC1)N1CCN(c2ccccc2F)CC1	i
CCOc1cc(CN2CCN(C(=O)c3cc(OC)c(OC)c(OC)c3)CC2)ccc1OC	i
O=C(O)c1ccc(N2C(=O)CCC2=O)cc1Cl	i
COCCCNC(=O)C1CCN(S(=O)(=O)c2ccc(Br)cc2)CC1	i
SMILES	Chlamy TAG
Nc1nnc(-c2ccc(Br)cc2)s1	i
COc1ccc(N(CC(N)=O)S(C)(=O)=O)c(OC)c1	i
O=C(Nc1cccnc1)c1ccc(S(=O)(=O)c2ccc(Cl)cc2)cc1	+
C=CCN1C(=O)C(=O)c2cc(Br)ccc21	+
Cc1ccccc1OCCCCN1CCOCC1	+
COc1ccc(CN(C)C2CCN(C)CC2)c(OC)c1OC	i
Cc1ccc2nc(NC(=O)NC3CCCCC3)sc2c1	i
Brc1cccc(-c2cn3ccccc3n2)c1	i
O=C(O)C1CCN(c2nc(-c3ccc(Br)cc3)cs2)CC1	i
O=C(CSc1nc(-c2ccccc2)cc(=O)[nH]1)NC1CCCCC1	i
Cc1ccc(OCC(O)CN(C)C2CCCCC2)cc1C (configuration not stated)	+
O=C(CSc1nc(-c2ccccc2)cc(=O)[nH]1)Nc1ccccc1F	i
CC(C)(C)SCCNC(=O)c1ccc(F)cc1	i
C(=C\c1ccccc1)/CN1CCN(C2CCc3ccccc3C2)CC1 (configuration not stated)	+
O=C(Nc1scc(-c2cccs2)c1C(=O)O)c1cccs1	i
Cc1ccc(C(=O)c2ccco2)cc1C	i
Cc1cc(=O)[nH]c2nn(-c3ccccc3)cc12	i
Cc1cc(=O)[nH]c(N2CCOCC2)n1	i
C=CCSC1=C(C#N)C(c2ccc(O)c(OC)c2)CC(=O)N1 (configuration not stated)	i
Clc1cc(Br)ccc1OCCCN1CCCC1	i
Cc1ccc(NC(=O)Cc2ccc(Br)cc2)cc1	i
Cc1ccc(N(CC(=O)N2CCOCC2)S(C)(=O)=O)cc1Cl	i
COc1ccc(C(=O)c2cc([N+](=O)[O-])ccc2N2CCOCC2)cc1	i
Cc1ccc(C(=O)Nc2ccccc2C(=O)NC(C)C)cc1[N+](=O)[O-]	+
CCCC(=O)Nc1ccc(NC(=O)c2ccc(Br)cc2)cc1	i
SMILES	Chlamy TAG
Cc1cccc(OCC(=O)Nc2cccc3c2CCCC3)c1	i
O=C(Nc1ccccc1C(=O)NCCCCO)c1ccc(Br)cc1	i
c1cc2c(cc1CN1CCOCC1)OCO2	i
COc1ccc(OC)c(CN2CCN(Cc3ccc([N+](=O)[O-])cc3)CC2)c1	+
COc1ccc(CN2CCCCC2C)c(C)c1C (configuration not stated)	i
C1=CC2CC1CC2CN1CCN(c2ccccc2)CC1 (configuration not stated)	+
Cc1cc(C(C)(C)C)ccc1OCCOCCN1CCN(C)CC1	+
CCOc1ccc(C(=O)NCCCN(C)C)cc1	i
CN1CCCN(Cc2cccc(Oc3ccccc3)c2)CC1	+
COc1ccc(-n2nc3cc(C)c(NC(=O)c4ccc([N+](=O)[O-])cc4)cc3n2)cc1	i
CC1CN(/C(=N/O)c2nonc2N)CC(C)N1/C(=N\O)c1nonc1N (configuration not stated)	i
COc1ccc(C2(CNC=O)CCCC2)cc1OC	i
COc1ccc(Nc2nc(N)nc(CSc3nnc(C)s3)n2)cc1	i
CC(C)(C)C1=CC(=O)CN(C(C)(C)C)C1	i
CCC(C)c1ccccc1OCCCN1CCOCC1 (configuration not stated)	+
O=C(c1cc2ccccc2s1)N1CCCCC1	i
NC(=O)C1CCN(CC2CC=CCC2)CC1 (configuration not stated)	i
Cc1ccc(-c2nc3cc(Cl)ccc3o2)cc1NC(=O)c1ccc(Br)o1	i
O=C(O)C(Cc1ccc([N+](=O)[O-])cc1)NC(=O)C(c1ccccc1)c1ccccc1 (configuration not stated)	i
COc1ccc(C(=O)N2C(C)CCCC2C)cc1OC (configuration not stated)	i
COc1ccccc1NC(=O)N1CCc2ccccc2C1	i
CN1CCN(c2ccc(C(=O)c3ccc(Cl)cc3)cc2[N+](=O)[O-])CC1	i
COc1cccc(NC(=O)c2ccccc2NC(=O)c2ccco2)c1	i
OCC1CCCN(Cc2ccc3c(c2)Cc2ccccc2-3)C1 (configuration not stated)	i
C(=C\c1ccccc1)/CN1CCN(c2ncccn2)CC1	i
SMILES	Chlamy TAG
O=c1c([N+](=O)[O-])c(Cl)c2ccccc2n1-c1ccccc1	i
CN(C/C=C/c1ccccc1[N+](=O)[O-])Cc1ccccc1	i
Cc1cc(C)cc(CSCC(=O)N2CCC(C(N)=O)CC2)c1	i
COc1ccc(CN2CCN(C/C=C/c3ccccc3)CC2)cc1	+
CC(=O)c1cccc(NC(=O)c2cc(Br)ccc2Cl)c1	i
COc1cc(CN2CCN(C/C=C/c3ccccc3)CC2)cc(OC)c1OC	i
Clc1ccc(OCCOCCN2CCOCC2)cc1Cl	i
COc1ccc(NC(=O)CN(C)S(=O)(=O)c2ccc(Br)cc2)cc1	i
O=c1[nH]c(/C=C/c2cccs2)c([N+](=O)[O-])c(=O)[nH]1	i
C=CCc1c(C)nc(SCc2ccccc2)[nH]c1=O	i
COc1ccc2nc(NS(C)(=O)=O)sc2c1	i
OC(COc1ccccc1Br)CN1CCCCC1 (configuration not stated)	+
COc1cccc(CN2CCN(C(=O)C(c3ccccc3)c3ccccc3)CC2)c1OC	i
CN1CCCN(Cc2ccc([N+](=O)[O-])o2)CC1	+
CCCCSc1nnc(-c2ccc(Br)cc2)o1	i
COc1cc(CNC2CCC(C)C2)cc(OC)c1 (configuration not stated)	i
Cc1ccc(C)c(N2CCN(C(=O)C3CCC3)CC2)c1	i

Compound activity (PubChem BioAssay)
